Laboratory results reported in PubChem BioAssay (NCATS).
Inconclusive results are not listed. Unless noted, calls come from the whole dose curve; as a rule, active = well fitted curve in either direction with a large enough effect (not every such curve was filed as active); inconclusive = small, poorly fitted or top-dose-only effect, or another doubt; inactive = flat fitted curve, though single readings scatter.

Columns and labels:
[1] = AP1 Signaling Pathway (AID 357); settings: ME-180 AP-1-bla reporter, EGF-induced, beta-lactamase ratio, 5 h; at 17.2 µM (top of the series) unless noted;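 note: ME-180 reporter cells stimulated with EGF at its EC50 level; % is set by controls: 0 for no effect and ±100 for the full control effect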
Procedure, shortened: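 Read-out was the 460nm/530nm emission ratio (excitation 405nm) after CCF4 loading for 2.5 hours at room temperature. Cells carried an AP-1-driven beta-lactamase reporter, were stimulated with EC50 EGF plus compound for 5 hours, and AC50 values came from titrations.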

[2] = NFAT Signaling Pathway (AID 444); settings: Jurkat NFAT-bla M1, carbachol, beta-lactamase ratio, 5 h; at 17.2 µM (top of the series) unless noted;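 note: carbachol stimulus at about its EC50 of 1 µM final; % is set by controls: 0 for no effect and ±100 for the full control effect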
Procedure, shortened: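 Jurkat cells with NFAT-driven β-lactamase reporter and co-expressed M1 receptor, stimulated with carbachol (final 1 uM, ~EC50), compound titration, 5 h at 37 °C. CCF4 loaded 1 h at RT; 460/530 nm ratio gave %activity and AC50.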

[3] = Stat Signaling Pathway (AID 446); settings: ME-180 (cervical carcinoma) SIE beta-lactamase reporter, IL-6 stimulated, 5 h; at 17.2 µM (top of the series) unless noted;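 note: ME-180 cervical cancer cells given 40 pM IL-6 alongside compound; SIE-controlled beta-lactamase reporter measured as 460/530 nm FRET emission ratio; % is set by controls: 0 for no effect and ±100 for the full control effect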
Procedure, shortened: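 Overnight-plated ME-180 cells bearing a STAT Inducible Element beta-lactamase reporter; 5 h co-exposure to compound and 40 pM IL-6; values normalized to 300 pM IL-6 and 125 nM JAK inhibitor controls.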

[4] = target: Glucocorticoid receptor (Homo sapiens) (UniProt P04150); assay: GR-GFP Redistribution (AID 450;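 active = compounds whose dose series gives a full or clear partial fitted curve of increased nuclear translocation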; note: potency is the fitted concentration of half-maximal effect)
Sequence of Glucocorticoid receptor (Homo sapiens) (P04150 whole entry, looked up): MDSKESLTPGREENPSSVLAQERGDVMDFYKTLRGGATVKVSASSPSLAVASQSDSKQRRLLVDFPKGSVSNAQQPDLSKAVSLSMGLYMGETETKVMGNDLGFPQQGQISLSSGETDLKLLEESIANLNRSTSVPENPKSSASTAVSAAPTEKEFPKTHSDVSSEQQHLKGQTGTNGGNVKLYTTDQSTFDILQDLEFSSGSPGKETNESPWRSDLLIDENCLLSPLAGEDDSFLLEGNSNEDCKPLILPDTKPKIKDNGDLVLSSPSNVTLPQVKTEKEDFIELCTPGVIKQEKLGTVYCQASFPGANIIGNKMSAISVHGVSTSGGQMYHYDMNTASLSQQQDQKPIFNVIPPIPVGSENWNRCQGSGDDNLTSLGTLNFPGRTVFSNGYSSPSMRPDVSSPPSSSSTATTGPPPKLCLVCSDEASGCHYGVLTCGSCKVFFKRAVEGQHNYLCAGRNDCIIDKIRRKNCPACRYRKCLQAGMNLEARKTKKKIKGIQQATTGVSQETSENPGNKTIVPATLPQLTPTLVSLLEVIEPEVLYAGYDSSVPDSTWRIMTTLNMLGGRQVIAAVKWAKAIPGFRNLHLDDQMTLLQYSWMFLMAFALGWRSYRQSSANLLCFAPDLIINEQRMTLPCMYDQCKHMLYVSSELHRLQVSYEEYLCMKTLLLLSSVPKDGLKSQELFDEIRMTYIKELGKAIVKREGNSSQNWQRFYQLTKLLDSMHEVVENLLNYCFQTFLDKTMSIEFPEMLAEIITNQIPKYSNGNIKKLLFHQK

COc1cccc(C2C(C(=O)c3sc(C)nc3C)=C(O)C(=O)N2CCN2CCOCC2)c1OC (stereo not given)
inactive: activity change, negative = inhibition [1] 3.76% | activity change, negative = inhibition [2] 12.8% | activity, negative = inhibition [3] 7.97% | Potency [4] > 20.6 µM

Cc1nnc2n(-c3ccccc3)c(=O)c3c4c(sc3n12)COC(C)(C)C4
inactive: activity change, negative = inhibition [1] 4.08% | activity change, negative = inhibition [2] -10.7% | activity, negative = inhibition [3] -0.141% | Potency [4] > 20.6 µM

COc1ccc(Oc2nc3c(c(=O)n(C)c(=O)n3C)n2Cc2cccc(OC)c2)cc1
inactive: activity change, negative = inhibition [1] -6% | activity change, negative = inhibition [2] -3.53% | activity, negative = inhibition [3] -2.94% | Potency [4] > 20.6 µM

CC/C(=N\O)c1ccc(OC)c(OC)c1
inactive: activity change, negative = inhibition [1] 4.83% | activity change, negative = inhibition [2] 2.19% | activity, negative = inhibition [3] 3.07% | Potency [4] > 20.6 µM

c1cncc(Oc2cccc(Oc3cccnc3)c2)c1
inactive: activity change, negative = inhibition [1] -6.49% | activity change, negative = inhibition [2] -3.08% | activity, negative = inhibition [3] 29.4% | Potency [4] > 20.6 µM

CCOc1cccc(-c2nnc3sc(-c4cccs4)nn23)c1
inactive: activity change, negative = inhibition [1] -12.6% | activity change, negative = inhibition [2] -10.8% | activity, negative = inhibition [3] 5.52% | Potency [4] > 20.6 µM

CCOC(=O)c1c(C)oc2ccc(OCC(=O)C(C)(C)C)cc12
inactive: activity change, negative = inhibition [1] -23.5% | activity change, negative = inhibition [2] 2.59% | activity, negative = inhibition [3] -10.1% | Potency [4] > 20.6 µM

CN(C)C=C1C(=O)c2ccccc2C1=O
inactive: activity change, negative = inhibition [1] 6.29% | activity change, negative = inhibition [2] 3.97% | activity, negative = inhibition [3] 1.64% | Potency [4] > 20.6 µM

CN(C)c1ccc(C=NCCC2(O)CCOC(C)(C)C2)cc1 (stereo not given)
inactive: activity change, negative = inhibition [1] 0.733% | activity change, negative = inhibition [2] 4.94% | activity, negative = inhibition [3] -0.198% | Potency [4] > 20.6 µM

Cn1nccc1C(=O)Nc1ccccc1C(=O)O
inactive: activity change, negative = inhibition [1] -2.42% | activity change, negative = inhibition [2] 5.13% | activity, negative = inhibition [3] 4.71% | Potency [4] > 20.6 µM

COC(=O)c1ccc(Nc2cc(C)nc(-c3ccccc3O)n2)cc1
inactive: activity change, negative = inhibition [1] 15.3% | activity change, negative = inhibition [2] -10.8% | activity, negative = inhibition [3] -5.42% | Potency [4] > 20.6 µM

CCOC(=O)CNS(=O)(=O)c1cc(-c2nn(C)c(=O)c3ccccc23)ccc1C
inactive: activity change, negative = inhibition [1] 7.12% | activity change, negative = inhibition [2] -12.6% | activity, negative = inhibition [3] -5.95% | Potency [4] > 20.6 µM

COC(=O)COn1c(SCC(=O)OC)nc2ccccc2c1=O
inactive: activity change, negative = inhibition [1] 2.38% | activity change, negative = inhibition [2] 3.27% | activity, negative = inhibition [3] -1.3% | Potency [4] > 20.6 µM

Cn1c(=O)n(C)c2cc(C(=O)c3ccccc3)ccc21
inactive: activity change, negative = inhibition [1] 17.6% | activity change, negative = inhibition [2] -28.2% | activity, negative = inhibition [3] -6.62% | Potency [4] > 20.6 µM

O=C1C2CC=C(Cl)CC2C(=O)N1CNc1ccccn1 (stereo not given)
inactive: activity change, negative = inhibition [1] -0.589% | activity change, negative = inhibition [2] -12.9% | activity, negative = inhibition [3] 7.34% | Potency [4] > 20.6 µM

Cc1ccc(/C=N/n2nnnc2N)o1
inactive: activity change, negative = inhibition [1] 2.97% | activity change, negative = inhibition [2] -0.388% | activity, negative = inhibition [3] -5.51% | Potency [4] > 20.6 µM

Cc1c(NS(=O)(=O)c2cccc3nsnc23)c(=O)n(-c2ccccc2)n1C
inactive: activity change, negative = inhibition [1] 16.3% | activity change, negative = inhibition [2] -7.17% | activity, negative = inhibition [3] 0.737% | Potency [4] > 20.6 µM

O=C1CC(c2ccccc2)NC(=O)N1 (stereo not given)
inactive: activity change, negative = inhibition [1] 8.17% | activity change, negative = inhibition [2] -2.15% | activity, negative = inhibition [3] -0.378% | Potency [4] > 20.6 µM

O=C(Oc1cccnc1)c1ccco1
inactive: activity change, negative = inhibition [1] 7.51% | activity change, negative = inhibition [2] 5.81% | activity, negative = inhibition [3] 8.88% | Potency [4] > 20.6 µM

O=C(C1=C(O)C(=O)N(c2ncccn2)C1c1cccc(Cl)c1)c1ccco1 (stereo not given)
inactive: activity change, negative = inhibition [1] -4.37% | activity change, negative = inhibition [2] 22.6% | activity, negative = inhibition [3] -6.45% | Potency [4] > 20.6 µM

CC1CCc2cc(F)cc3c(O)c(C(=O)NCC4CCCO4)c(=O)n1c23 (stereo not given)
inactive: activity change, negative = inhibition [1] -6.28% | activity change, negative = inhibition [2] -19.9% | activity, negative = inhibition [3] 1.8% | Potency [4] > 20.6 µM

COC(=O)CNC(=O)c1c(C)cc(=O)oc1C
inactive: activity change, negative = inhibition [1] 21.5% | activity change, negative = inhibition [2] 13.6% | activity, negative = inhibition [3] 5.86% | Potency [4] > 20.6 µM

O=c1[nH]nc2n1CCCCC2
inactive: activity change, negative = inhibition [1] 13.2% | activity change, negative = inhibition [2] 9.36% | activity, negative = inhibition [3] 7.42% | Potency [4] > 20.6 µM

CCOC(=O)C(OC(=O)c1sc(=S)n(C)c1C)C(C)=O (stereo not given)
inactive: activity change, negative = inhibition [1] 18% | activity change, negative = inhibition [2] 6.69% | activity, negative = inhibition [3] 9.46% | Potency [4] > 20.6 µM

COC(=O)c1[nH]c2ccc(Cl)cc2c1NC(=O)C1CC1
inactive: activity change, negative = inhibition [1] -4.32% | activity change, negative = inhibition [2] -26.4% | activity, negative = inhibition [3] 1.62% | Potency [4] > 20.6 µM
